Test results as given in PubChem BioAssay (NCI).
The panel holds about 83,000 compounds, 20% with a hit somewhere; the sample as a whole holds those more often.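 48-hour exposure, single concentration, 96-well plates; percent growth endpoint where 0 means no net growth. Active: below 10.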 Unmarked numbers belong to inactive results. Active and inactive are the calls of the source.

Test system: MOLT-4 leukemia
Experiment: NCI-60 one-dose screen, 48 h (100 = growth as untreated, 0 = no growth, -100 = all killed)
Details: 10 µM unless noted

SMILES	growth
CC[C@H](CO)Nc1ccc2ncc(C#Cc3cncc(C(=O)Nc4ccc(CN5CCN(C)CC5)c(C(F)(F)F)c4)c3)n2n1	-3.11% (active)
COc1cc(-c2nc(SCCC(C)C)nc(NNC(=O)c3ccncc3)c2C#N)cc(OC)c1OC	68.7%
CCCCCc1ccc(S(=O)(=O)Nc2cc(-c3csc(NC(=O)CN4CCN(CCO)CC4)n3)ccc2OC)cc1	6.18% (active)
CCCn1cnc2c(c1=N)C(c1ccc(OC)cc1)c1sc3c(CC)cccc3c1O2 (stereo not given)	14.5%
C#Cc1ccc(C(=O)NCc2ccc(/C=C/C(=O)c3nccn3C)cc2)cc1	1.15% (active)
